Compound activity as filed in PubChem.
This is a sample that favours compounds with a hit; in the whole collection about 2.9% have one here.
PAFAH2 FP inh: inhibitors of human PAFAH2 | Q99487 | recombinant PAFAH2, FP-rhodamine activity probe, fluorescence polarization | inhibition, % at 3.39 µM | 340,000 compounds, 0.99% hits | AID 492956;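 active means inhibition above the mean over all tested compounds plus 3 SD, cut at about 30% in these data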;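 further: inhibitors block probe labeling of enzyme so polarization drops; 0% = enzyme with DMSO and 100% = wells lacking PAFAH2 protein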
PAFAH1B3 inh: PAFAH1B3 (human) inhibition; Q15102; recombinant PAFAH1B3, FP-rhodamine probe, fluorescence polarization; inhibition, % at 3.39 µM; 340,000 compounds, 0.28% hits;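 active means inhibition above the screen-wide average of all tested compounds plus 3 SD, cut at about 25% in these data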;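 further: 0% = enzyme with DMSO only and 100% = wells lacking PAFAH1B3 protein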
pPAFAH FP inh: inhibitors of human plasma PAF acetylhydrolase (pPAFAH); Q13093; recombinant pPAFAH, FP-rhodamine probe fluorescence polarization; inhibition, % at 3.39 µM; 330,000 compounds, 1.5% hits; AID 463082;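 active means inhibition above the mean inhibition across the screen plus 3 SD, cut at about 25% in these data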;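 further: inhibitors block binding of the rhodamine activity-based probe so polarization drops; 0% = enzyme with DMSO and 100% = wells lacking pPAFAH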
Target sequence (Q13093 whole entry, looked up): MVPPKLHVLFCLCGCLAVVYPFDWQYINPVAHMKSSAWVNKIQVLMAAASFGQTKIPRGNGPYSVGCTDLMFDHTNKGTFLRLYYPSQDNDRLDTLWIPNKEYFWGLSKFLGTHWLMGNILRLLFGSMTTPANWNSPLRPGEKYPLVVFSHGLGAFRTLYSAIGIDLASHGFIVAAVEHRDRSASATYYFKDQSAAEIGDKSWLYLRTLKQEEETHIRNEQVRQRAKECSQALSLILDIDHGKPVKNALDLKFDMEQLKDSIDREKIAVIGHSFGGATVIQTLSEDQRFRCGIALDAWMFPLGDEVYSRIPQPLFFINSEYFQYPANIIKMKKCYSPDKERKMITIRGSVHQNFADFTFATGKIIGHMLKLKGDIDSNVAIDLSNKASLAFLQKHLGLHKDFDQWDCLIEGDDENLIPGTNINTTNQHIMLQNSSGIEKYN
PME-1 inh: PME-1 (human) inhibition; AID 2130; recombinant PME-1, FP-Rh probe fluorescence polarization; inhibition, % at 5.9 µM; 320,000 compounds, 0.53% hits;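 active means inhibition above the campaign mean of all compounds plus 3 SD, cut at about 26% in these data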;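 further: competitive labeling of PME-1 active site by serine hydrolase directed probe; 0% = PME-1 with DMSO and 100% = wells lacking PME-1 enzyme; inhibitors block probe labeling so polarization falls and inhibition rises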
Fam108B counter: counter-screen for RBBP9 inhibitors: inhibitors of mouse Fam108B; recombinant Fam108B, FP-Rh probe fluorescence polarization; 300,000 compounds, 0.33% hits; inhibition, % at 9.51 µM;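 active means inhibition above the screen mean inhibition plus 3 SD, computed separately per campaign, cut at about 18% in these data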;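 further: inhibitors lower polarization as less probe binds the enzyme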
PAFAH1B2 inh: blocks human PAF acetylhydrolase 1b catalytic subunit 2; recombinant PAFAH1B2, FP-rhodamine activity probe, fluorescence polarization; inhibition, % at 3.39 µM; 340,000 compounds, 1.2% hits; AID 492953;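 active means inhibition above the mean of all tested compounds plus 3 SD, cut at about 24% in these data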;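 further: 0% = enzyme with DMSO and 100% = wells lacking PAFAH1B2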
PAFAH1B3 confirm: PAFAH1B3 (human) inhibition, confirmed; shares compounds with PAFAH1B3 inh; recombinant PAFAH1B3, FP-Rh activity-based probe, fluorescence polarization; inhibition, % at 3.39 µM; 390 compounds, 30% hits;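 active means average inhibition over triplicate runs above the hit cutoff set in the earlier primary screen, cut at about 25% in these data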;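 further: 0% = enzyme with DMSO and 100% = wells lacking PAFAH1B3 protein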
Numbers without * were called inactive; x = no result shown; ! = a repeat was not active.

SMILES	PAFAH2 FP inh	PAFAH1B3 inh	pPAFAH FP inh	PME-1 inh	Fam108B counter	PAFAH1B2 inh	PAFAH1B3 confirm
CCOC(=O)C1(CC2CCCCO2)CCN(C(=O)Nc2ccccc2)CC1 (stereo not given)	5	-5	0	-2	0	1	x
Cc1ccc(S(=O)(=O)NC(=O)Nc2ccc(C)cc2C)cc1	-5	28*	x	x	x	5	7
CC(C)CCNC(=O)C(c1ccncc1)N(CC1CCCO1)C(=O)Cn1nnc(-c2ccc(F)cc2)n1 (stereo not given)	26	2	-4	2	-8	-4	x
O=c1c(O[C@@H]2O[C@H](CO)C(O)C2O)c(-c2ccc(O)c(O)c2)oc2cc(O)cc(O)c12 (stereo not given in full)	-16	26*	-2	x	x	11	25
CCCOc1cc2c(C#N)c(N3CCCC3)nc(N)c2c(N)n1	15	28*	7	9	4	10	15
Cc1ccc(-c2noc(CSc3nnc(CCc4ccccc4)n3-c3ccccc3)n2)cc1	-8	0	8	4	1	6	x
Cc1ccccc1-c1cc2c(nn1)-c1ccccc1C2=O	15	34*	1	3	5	8	7
Cc1nn(-c2ccc(F)cc2)c2nc(N)c(C#N)c(-c3ccc(O)c(O)c3)c12	5	36*	x	x	x	14	-3
O=C(/C=C/c1ccc(Cl)cc1)N(Cc1ccccc1)c1ccccn1	3	6	1	4	-5	-1	x
CC(=O)Nc1cccc(NC(=O)CSc2ncc(C(=O)Nc3ccccc3)c(=O)n2C)c1	-3	4	4	-5	-4	2	x
COc1cccc(OCCSc2nc3ccccc3c(=O)[nH]2)c1	4	-3	3	-11	0	-1	x
Oc1ccccc1-c1cc(C(F)(F)C(F)F)[nH]n1	-1	6	16	1	0	1	x
C[C@@H]1O[C@@H](Oc2c(-c3ccc(O)c(O)c3)oc3cc(O)cc(O)c3c2=O)[C@H](O)[C@H](O)[C@H]1O	-11	27*!	3	x	x	-4	17
O=c1c(OC2OC(CO)C(O)C(O)C2OC2OC(CO)C(O)C(O)C2O)c(-c2ccc(O)cc2)oc2cc(O)cc(O)c12 (stereo not given)	1	3	11	2	3	5	x
O=c1oc(-c2ccc(O)c(O)c2)cc2cc(O)cc(O)c12	8	28*	10	x	x	3	28*
O=C1Nc2c(Cl)cc(Cl)cc2C1=O	13	43*	x	x	x	16	23
O=C1C(=NO)CCc2ccccc21	18	37*	x	x	x	12	23
Cc1csc(SC(C)C(=O)Nc2ccc3c(c2)OCCO3)n1 (stereo not given)	-4	-2	1	-1	-2	1	x
O=C(COC(=O)c1c(Cl)cccc1Cl)NC1CCCCC1	8	9	6	-3	3	4	x
COc1cc(/C=C/C(=O)CC(=O)/C=C/c2ccc(O)c(OC)c2)ccc1O	-21	26*	12	0	12	12	10
COc1cc(NCCCNC(C)C)c2nccc(C)c2c1	0	40*	x	x	x	13	13
Cc1cc(C)c(S(=O)(=O)NCc2cccnc2)cc1C	4	10	9	-1	3	4	x
C/C(=N/Nc1ccc([N+](=O)[O-])cc1)c1c[nH]c2ccccc12	3	36*	x	x	x	10	16
Cc1cc(=O)oc(C)c1C(=O)N1CCN(c2ccc(F)cc2)CC1	3	7	3	-4	-1	1	x
CCCCn1c(NC(=O)c2ccc(Br)o2)c(S(=O)(=O)c2ccccc2)c2nc3ccccc3nc21	17	50*	-1	5	8	22	9
CCOc1ccc(NC(=O)CN(C)C(=O)c2cccnc2SC)cc1OCC	1	-1	2	9	3	4	x
O=C1NC(c2ccccc2)C(c2ccccc2)N1 (stereo not given)	12	50*	x	x	x	5	39*
